Active and inactive are the calls of the source. The calls were made as follows: active = hit-call score of the fitted dose curve at least 0.9, where 1 is the maximum; inactive = score below 0.9.
experiment: CCTE_Shafer_MEA_acute_burst_number: CCTE's Neural Acute Assay for Single-Electrode Bursts, Shafer Lab (AID 2284013)
Protocol: CCTE_Shafer_MEA_acute assay is conducted using Axion Biosystems 48 well microelectrode array (MEA) plates and Maestro recording system. Each well of the MEA plate contains a grid of 16 microelectrodes embedded in the culture surface. Electrically active cells, such as neurons, can be cultured over the electrodes, and electrical activity in these cells can be recorded extracellularly. The spontaneous firing of neurons is captured from each electrode on a microsecond timescale providing both temporally and spatially precise data. […] The CCTE_Shafer_MEA_acute assay uses primary cultures of rat cortical neurons. As these cultures mature over time, neural networks develop functional activity and form cohesive networks in which electrical activity can be highly coordinated. Baseline 40-minute recordings are made on days post-plating 13 or 15, followed by a secondary 40-minute recording after chemical exposure.CCTE_Shafer_MEA_acute_burst_number is a component of the CCTE_Shafer_MEA_acute assay. It measures the total number of single-electrode bursts (temporally-clustered groups of action potential firing) during a recording in a microelectrode array (MEA) using Axion Biosystems Maestro 768 channel amplifier with the AxIS adaptive spike detector. The recordings before and after chemical treatment are used to calculate a percent change in the burst number in each well.Data from the assay component CCTE_Shafer_MEA_acute_burst_number was analyzed into 1 assay endpoint. This assay endpoint, CCTE_Shafer_MEA_acute_burst_number, was analyzed in the negative analysis fitting direction relative to DMSO as the negative control and baseline of activity. Using a type of functional reporter, gain or loss-of-signal activity can be used to understand electrical activity.
Spontaneous activity in the cortical cultures was recorded using an Axion Biosystems Maestro 768 channel amplifier and Axion Integrated Studios (AxIS) v1.8 (or later) software. The amplifier recorded from all channels simultaneously (gain = 1200 x; sampling rate = 12.5 kHz/channel): raw signals were filtered with a Butterworth band-pass filter (300-5000 Hz), which filters out slower local field potentials leaving only fast potentials, i.e., "spikes", arising from extracellular currents associated with action potentials (Pine 2006; Wheeler and Nam 2011). On-line spike detection of filtered signals was conducted with the AxIS adaptive spike detector, using a threshold of 8x the root mean squared (rms) noise on each channel. Any electrodes with rms noise levels greater than 5 uV were grounded (e.g., no data were recorded). Once grounded, an electrode was grounded for the duration of the experiment. All recordings were conducted at 37 C. Wells were deemed usable if on the day of the exposure >/= 10 electrodes were active (defined as >/= 5 spikes/min). On DIV 13 or 15, a minimum of three wells from one cortical culture preparation were treated with each compound (0.03-40 uM). Prior to recording baseline activity, each mwMEA plate was placed in the Maestro at 37 C and allowed to sit for 20 min while firing rates stabilized. Baseline activity (40 min) was recorded before the addition of each compound. An additional 40 min of spontaneous activity was recorded in the presence of each compound. Changes in network parameters relative to baseline were assessed following compound treatment.

| SMILES | AC50 | outcome |
| --- | --- | --- |
| Cc1cc(C2(c3cc(C)c(O)cc3C)OS(=O)(=O)c3ccccc32)c(C)cc1O | 148 nM (active) | – |
| NCCNCCN | – | inactive |
| Nc1cc([N+](=O)[O-])ccc1O | – | inactive |
| CC(=O)OCCC(C)CC(C)(C)C (stereo unspecified) | – | inactive |
| CC[Si](OC(C)=O)(OC(C)=O)OC(C)=O | 429 nM (active) | – |
| OC[C@H]1O[C@H](O[C@]2(CCl)O[C@H](CCl)[C@@H](O)[C@@H]2O)[C@H](O)[C@@H](O)[C@H]1Cl | – | inactive |
| C[C@H]1C[C@@H]2[C@H]([C@@H](O)C[C@@]3(C)[C@H]2CC[C@]3(O)C(=O)CO)[C@@]2(C)C=CC(=O)C=C12 | 3 nM (active) | – |
| COc1cc(C=O)ccc1OC(=O)C(C)C | – | inactive |
| CCCCCCCCC=O | – | inactive |
| OC1OC[C@@H](O)[C@H](O)[C@H]1O (stereo partly specified) | – | inactive |
| CN(C)C(=N)N=C(N)N | – | inactive |
| CC(C)(COC(=O)c1ccccc1)COC(=O)c1ccccc1 | – | inactive |
| C=CCOC(=O)CCC1CCCCC1 | – | inactive |
| CCC(=O)OCc1ccccc1 | – | inactive |
| C=C[Si](OCC)(OCC)OCC | – | inactive |
| CC(=O)[C@H]1CC[C@H]2[C@@H]3CC=C4C[C@@H](O)CC[C@]4(C)[C@H]3CC[C@]12C | 14.4 nM (active) | – |
